Several values for one entry are separate records, joined by “and”; a condition that tells them apart may be missing. Equal entries are not always repeated. Some structures have more than one record in an assay (separate samples or runs), and their calls can disagree. Activity calls are given as the source filed them. Rule for the calls: active = hit-call score of the fitted dose curve at least 0.9, where 1 is the maximum; inactive = score below 0.9.
How the values were obtained:
[1] = ATG_E_Box_CIS: Attagene CIS-FACTORIAL HepG2 Assay for human Enhancer Box (E-box) (AID 2282936); conditions: HepG2 E-box cis-reporter transcription, actives raise or lower the signal
Outline: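 Transiently transfected HepG2, endogenous TF-driven reporters, 24 h dosing. Readout: RT-PCR plus capillary electrophoresis of fluorescent reporter fragments. Gain or loss of signal fitted bidirectionally against DMSO baseline.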

[2] = ATG_M_61_CIS: Attagene CIS-FACTORIAL HepG2 Assay for M61 Transcription Factor (Internal Marker) (AID 2282937); conditions: HepG2 Attagene CIS-FACTORIAL M61 internal marker reporter; actives raise or lower the signal
Outline: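 Background-control endpoint: HepG2 cells with cis-regulated reporter constructs, 24 h exposure, reporter mRNA detected via fluorescent primer extension and capillary electrophoresis; values from bidirectional fitting with DMSO baseline.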

[3] = ATG_EGR_CIS: Attagene CIS-FACTORIAL HepG2 Assay for human Early Growth Response 1 (EGR1) (AID 2282938); conditions: HepG2 Attagene CIS-FACTORIAL EGR reporter mRNA; actives raise or lower the signal
Outline: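 Endpoint derived by bidirectional fitting versus DMSO vehicle. Method: cis-promoter reporter units transfected into HepG2, 24 h dosing, RNA isolation, RT-PCR with 6-FAM primer extension and HpaI digestion, then capillary electrophoresis fluorescence detection.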

[4] = ATG_M_19_CIS: Attagene CIS-FACTORIAL HepG2 Assay for M19 Transcription Factor (Internal Marker) (AID 2282939); conditions: HepG2 Attagene CIS-FACTORIAL M19 internal marker reporter; actives raise or lower the signal
Outline: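 Background-control endpoint from a multiplexed HepG2 reporter panel. Cells carrying cis-regulated reporter constructs are treated 24 h, then reporter transcripts are amplified, fluorescently labelled and sized by capillary electrophoresis. DMSO defines baseline.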

[5] = ATG_ERE_CIS: Attagene CIS-FACTORIAL HepG2 Assay for Estrogen Response Element (ERE) (AID 2282940); conditions: HepG2 ERE cis-reporter, Attagene RNA transcript; actives raise or lower the signal
Outline: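 Cells used were human hepatoma HepG2, transfected with multiple reporter transcription units under cis-regulatory promoters. Reporter mRNA, read 24 h post-dosing via fluorescent RT-PCR products on capillary electrophoresis, was fitted bidirectionally relative to DMSO.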

[6] = ATG_Ets_CIS: Attagene CIS-FACTORIAL HepG2 Assay for human Erythroblast Transformation Specific (ETS) (AID 2282941); conditions: HepG2 ETS cis-reporter transcription, actives raise or lower the signal
Outline: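 Multiplexed reporter transcript profiling: HepG2, 24 h treatment, total RNA to cDNA, PCR, 6-FAM labelling, HpaI cut, capillary electrophoresis. Gain- or loss-of-signal fitted against DMSO.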

[7] = target: Hepatocyte nuclear factor 3-beta (Homo sapiens) (UniProt Q9Y261); experiment: ATG_FoxA2_CIS: Attagene CIS-FACTORIAL HepG2 Assay for human Forkhead box A2 (FOXA2) (AID 2282942); conditions: HepG2 cis-reporter transcription factor activity, 24 h; actives raise or lower the signal
Hepatocyte nuclear factor 3-beta (Homo sapiens), sequence (Q9Y261 whole entry, looked up): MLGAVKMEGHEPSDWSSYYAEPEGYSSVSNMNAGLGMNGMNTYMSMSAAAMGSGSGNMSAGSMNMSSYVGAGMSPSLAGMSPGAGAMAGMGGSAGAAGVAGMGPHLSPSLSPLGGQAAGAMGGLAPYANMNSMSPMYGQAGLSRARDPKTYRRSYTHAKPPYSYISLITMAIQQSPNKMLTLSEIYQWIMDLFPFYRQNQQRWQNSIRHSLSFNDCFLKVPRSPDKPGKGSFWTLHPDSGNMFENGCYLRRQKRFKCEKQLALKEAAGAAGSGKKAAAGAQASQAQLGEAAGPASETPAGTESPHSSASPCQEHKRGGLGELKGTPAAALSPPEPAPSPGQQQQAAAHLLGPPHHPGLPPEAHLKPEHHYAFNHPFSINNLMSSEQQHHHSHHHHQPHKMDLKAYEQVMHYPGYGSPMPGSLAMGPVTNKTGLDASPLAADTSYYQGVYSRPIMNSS
Outline: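 Measured: reporter mRNA induction or loss in HepG2 transiently carrying multiple cis-regulated reporter units, 24 h after dosing. Quantified by RT-PCR plus capillary electrophoresis, normalised to DMSO.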

[8] = ATG_FoxO_CIS: Attagene CIS-FACTORIAL HepG2 Assay for human Forkhead box O (FoxO) (AID 2282943); conditions: HepG2 Attagene cis-reporter, FoxO element, mRNA; actives raise or lower the signal
Outline: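 Transfected HepG2 reporter cells exposed to test chemical for 24 h; reporter RNA measured by reverse transcription, PCR and fluorescent capillary electrophoresis; curves fitted for increases and decreases against DMSO.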

[9] = ATG_GATA_CIS: Attagene CIS-FACTORIAL HepG2 Assay for human GATA Binding Protein (AID 2282944); conditions: HepG2 GATA cis-element reporter, Attagene multiplex mRNA; actives raise or lower the signal
Outline: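 Endogenous transcription factor activity was captured through cis-promoter-driven reporters in transfected HepG2 cells. After 24 h exposure, reporter transcripts were quantified by RT-PCR with fluorescent capillary electrophoresis, and responses fitted both directions against DMSO.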

[10] = ATG_GLI_CIS: Attagene CIS-FACTORIAL HepG2 Assay for human Zinc Finger Protein GLI1 (AID 2282945); conditions: HepG2, Attagene cis-factorial reporter mRNA, GLI element; actives raise or lower the signal
Outline: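 Transiently transfected HepG2 cells report endogenous transcription factor activity via cis-element-driven reporter units. After 24 h compound exposure, reporter mRNA was measured by RT-PCR with capillary electrophoresis; bidirectional fitting against DMSO baseline.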

[11] = target: Bile acid receptor (Homo sapiens) (UniProt Q96RI1); experiment: ATG_IR1_CIS: Attagene CIS-FACTORIAL HepG2 Assay for human Nuclear Receptor Subfamily 1 Group H Member 4 (NR1H4), IR1 submotif (AID 2282946); conditions: IR1 reporter transcription, actives raise or lower the signal
Bile acid receptor (Homo sapiens), sequence (Q96RI1 whole entry, looked up): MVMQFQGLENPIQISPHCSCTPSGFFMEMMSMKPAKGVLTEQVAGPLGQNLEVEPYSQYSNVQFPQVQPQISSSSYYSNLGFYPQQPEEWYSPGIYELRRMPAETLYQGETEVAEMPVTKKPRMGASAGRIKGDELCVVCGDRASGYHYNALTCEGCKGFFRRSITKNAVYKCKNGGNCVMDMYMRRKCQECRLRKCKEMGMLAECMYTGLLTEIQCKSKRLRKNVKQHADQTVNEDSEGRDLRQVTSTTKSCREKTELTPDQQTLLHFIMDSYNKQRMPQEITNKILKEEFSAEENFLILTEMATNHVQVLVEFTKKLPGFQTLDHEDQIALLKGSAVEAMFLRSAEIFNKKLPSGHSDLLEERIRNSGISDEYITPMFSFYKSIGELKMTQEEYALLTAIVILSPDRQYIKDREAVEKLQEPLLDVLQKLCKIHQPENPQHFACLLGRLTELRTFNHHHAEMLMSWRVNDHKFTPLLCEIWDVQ
Outline: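 Fluorescence of capillary-separated, HpaI-digested RT-PCR reporter products gave IR1-element mRNA induction in HepG2 cells 24 h after dosing. Endogenous transcription factors drove the cis-regulated reporters; activity was fitted bidirectionally against DMSO.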

[12] = ATG_GRE_CIS: Attagene CIS-FACTORIAL HepG2 Assay for human Glucocorticoid Response Elements (GRE) (AID 2282947); conditions: HepG2 GRE cis-reporter, Attagene multiplex mRNA; actives raise or lower the signal
Outline: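 Read-out: fluorescent reporter-transcript fragments separated by capillary electrophoresis after RT-PCR. Transiently transfected HepG2 cells carrying cis-element-driven reporter units were dosed for 24 h; gain or loss of signal fitted against DMSO control.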

[13] = ATG_ISRE_CIS: Attagene CIS-FACTORIAL HepG2 Assay for human Interferon Regulatory Factor 1 (IRF1) binding to an Interferon-Stimulated Response Element (ISRE) (AID 2282948); conditions: HepG2 ISRE cis-reporter (Attagene), mRNA transcription readout; actives raise or lower the signal
Outline: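 Signal reflects induction or loss of ISRE-linked reporter mRNA in transiently transfected HepG2 cells after a 24 h treatment, detected by fluorescent RT-PCR fragments on capillary electrophoresis and normalised to DMSO.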

[14] = ATG_M_06_CIS: Attagene CIS-FACTORIAL HepG2 Assay for M06 Transcription Factor (Internal Marker) (AID 2282950); conditions: HepG2 Attagene CIS-FACTORIAL M06 internal marker reporter; actives raise or lower the signal
Outline: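 Steps: transfect HepG2 with multiplexed cis-element reporter constructs; dose chemical 24 h; extract RNA with DNase treatment; reverse-transcribe, PCR-amplify, 6-FAM label, HpaI digest; separate fragments by capillary electrophoresis. Activity fitted both directions versus DMSO.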

[15] = target: Hypoxia-inducible factor 1-alpha (Homo sapiens) (UniProt Q16665); experiment: ATG_HIF1a_CIS: Attagene CIS-FACTORIAL HepG2 Assay for human Hypoxia Inducible Factor 1 (HIF1A) (AID 2282951); conditions: HepG2 Attagene cis-factorial HIF1a reporter transcription; actives raise or lower the signal
Hypoxia-inducible factor 1-alpha (Homo sapiens), sequence (Q16665 whole entry, looked up): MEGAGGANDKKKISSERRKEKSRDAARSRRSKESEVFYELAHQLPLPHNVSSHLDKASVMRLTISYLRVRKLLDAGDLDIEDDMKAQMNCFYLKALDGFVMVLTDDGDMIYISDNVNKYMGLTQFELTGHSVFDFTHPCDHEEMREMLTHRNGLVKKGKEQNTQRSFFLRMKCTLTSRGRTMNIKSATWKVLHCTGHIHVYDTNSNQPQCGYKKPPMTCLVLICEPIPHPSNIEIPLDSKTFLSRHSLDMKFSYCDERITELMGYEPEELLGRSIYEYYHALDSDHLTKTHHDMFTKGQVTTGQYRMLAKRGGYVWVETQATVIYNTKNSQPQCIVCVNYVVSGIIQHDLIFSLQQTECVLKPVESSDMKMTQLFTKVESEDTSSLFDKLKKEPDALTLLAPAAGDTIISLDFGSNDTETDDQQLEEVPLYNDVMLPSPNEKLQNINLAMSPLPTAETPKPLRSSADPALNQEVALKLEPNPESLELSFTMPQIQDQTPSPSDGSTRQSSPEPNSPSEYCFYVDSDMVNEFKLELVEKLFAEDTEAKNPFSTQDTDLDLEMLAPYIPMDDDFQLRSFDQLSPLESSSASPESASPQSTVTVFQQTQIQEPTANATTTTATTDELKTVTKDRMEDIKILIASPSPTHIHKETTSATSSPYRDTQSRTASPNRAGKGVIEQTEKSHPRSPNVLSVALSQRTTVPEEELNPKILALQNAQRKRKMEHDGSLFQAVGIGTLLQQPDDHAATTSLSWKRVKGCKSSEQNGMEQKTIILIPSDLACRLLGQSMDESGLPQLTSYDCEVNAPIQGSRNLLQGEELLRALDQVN
Outline: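 Dosed 24 h, transfected HepG2 cells yielded total RNA whose reporter transcripts were RT-PCR-amplified and sized by capillary electrophoresis using fluorescent labelling; DMSO defined baseline, with gain and loss of signal both fitted.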

[16] = target: Hepatocyte nuclear factor 6 (Homo sapiens) (UniProt Q9UBC0); experiment: ATG_HNF6_CIS: Attagene CIS-FACTORIAL HepG2 Assay for human Hepatocyte Nuclear Factor 6 (HNF6) (AID 2282952); conditions: HepG2 Attagene cis-factorial HNF6 reporter transcription; actives raise or lower the signal
Hepatocyte nuclear factor 6 (Homo sapiens), sequence (Q9UBC0 whole entry, looked up): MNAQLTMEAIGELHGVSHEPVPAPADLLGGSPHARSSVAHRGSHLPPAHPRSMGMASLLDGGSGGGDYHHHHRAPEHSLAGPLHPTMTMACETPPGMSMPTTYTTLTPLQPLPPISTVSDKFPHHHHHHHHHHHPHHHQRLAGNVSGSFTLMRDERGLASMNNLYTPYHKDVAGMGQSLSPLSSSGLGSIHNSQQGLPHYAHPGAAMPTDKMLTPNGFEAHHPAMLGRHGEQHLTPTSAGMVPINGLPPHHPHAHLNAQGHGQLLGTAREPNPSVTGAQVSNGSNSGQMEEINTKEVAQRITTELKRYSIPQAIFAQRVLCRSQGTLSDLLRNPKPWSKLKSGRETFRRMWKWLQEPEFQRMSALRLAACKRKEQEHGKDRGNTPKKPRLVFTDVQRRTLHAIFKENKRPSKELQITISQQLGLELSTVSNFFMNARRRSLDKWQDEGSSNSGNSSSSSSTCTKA
Outline: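 Endogenous transcription factor activity in human HepG2 liver cells was captured through cis-regulated reporter constructs. After 24 h treatment, reporter mRNA was measured by RT-PCR with capillary electrophoresis, and activity was fitted in both directions relative to DMSO.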

[17] = target: Heat shock factor protein 1 (Homo sapiens) (UniProt Q00613); experiment: ATG_HSE_CIS: Attagene CIS-FACTORIAL HepG2 Assay for human Heat Shock Transcription Factor 1 (HSE) (AID 2282953); conditions: HepG2 HSE cis-reporter, Attagene RNA transcription; actives raise or lower the signal
Heat shock factor protein 1 (Homo sapiens), sequence (Q00613 whole entry, looked up, the tested form may be a part): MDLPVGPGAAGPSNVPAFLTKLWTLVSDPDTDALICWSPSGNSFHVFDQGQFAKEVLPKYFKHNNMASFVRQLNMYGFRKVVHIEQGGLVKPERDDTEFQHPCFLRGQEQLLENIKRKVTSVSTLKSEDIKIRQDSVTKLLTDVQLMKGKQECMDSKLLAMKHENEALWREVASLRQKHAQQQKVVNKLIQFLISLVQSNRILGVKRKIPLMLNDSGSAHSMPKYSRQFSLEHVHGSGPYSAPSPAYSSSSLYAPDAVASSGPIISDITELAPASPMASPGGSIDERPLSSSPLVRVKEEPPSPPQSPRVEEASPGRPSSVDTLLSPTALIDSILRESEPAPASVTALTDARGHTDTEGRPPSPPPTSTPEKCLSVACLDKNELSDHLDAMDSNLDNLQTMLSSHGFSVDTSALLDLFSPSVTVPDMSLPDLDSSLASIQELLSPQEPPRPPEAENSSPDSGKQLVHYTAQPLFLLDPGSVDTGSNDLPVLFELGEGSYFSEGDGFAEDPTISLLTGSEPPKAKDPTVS
Outline: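 Cells were transfected with cis-element-driven reporter constructs, dosed for 24 h, then total RNA was reverse-transcribed and reporter cDNA amplified, FAM-labelled and digested with HpaI. Fragments were resolved by capillary electrophoresis; gain or loss was fitted against DMSO.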

[18] = ATG_MRE_CIS: Attagene CIS-FACTORIAL HepG2 Assay for human Metal Responsive Element (MRE) (AID 2282954); conditions: HepG2 MRE cis-reporter transcription, Attagene multiplex; actives raise or lower the signal
Outline: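 RT-PCR/capillary electrophoresis readout of reporter mRNA, 24 h post-dosing, in HepG2 cells transfected with multiplexed cis-regulated reporter constructs. Gain or loss of signal fitted bidirectionally against DMSO baseline.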

[19] = ATG_PBREM_CIS: Attagene CIS-FACTORIAL HepG2 Assay for human Phenobarbital-responsive Enhancer Module (PBREM) (AID 2282955); conditions: HepG2 PBREM cis-reporter, Attagene multiplexed transcription; actives raise or lower the signal
Outline: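 Transfected liver-derived HepG2 cells exposed 24 h; PBREM reporter transcript quantified via RT-PCR and capillary electrophoresis, with activity in either direction referenced to DMSO.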

[20] = ATG_M_32_CIS: Attagene CIS-FACTORIAL HepG2 Assay for M32 Transcription Factor (Internal Marker) (AID 2282949); conditions: HepG2 Attagene cis-factorial M32 reporter, mRNA; actives raise or lower the signal;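 note: background control marker of the multiplexed CIS panel rather than a real target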
Outline: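 Using DMSO as baseline, bidirectional curve fits were applied to reporter mRNA signals. These came from transiently transfected HepG2 cells exposed for 24 h, with RNA analysed by RT-PCR, FAM primer extension, HpaI digestion and CE.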

Measured: AC50

CSc1ccc(Oc2ccc(S(N)(=O)=O)cc2CN(C)C)cc1C
not listed: [20]
inactive: all other assays above

O=C(O)c1[nH]n(-c2ccc(S(=O)(=O)O)cc2)c(=O)c1N=Nc1ccc(S(=O)(=O)O)cc1
not listed: [12]
inactive: all other assays above

COC(=O)CCC(=O)OC
not listed: [17] | [20]
inactive: all other assays above

CCN(CC)CCOc1ccc(C(=C(Cl)c2ccccc2)c2ccccc2)cc1
active: [1] 11.9 µM | [3] 6.34 µM | [9] 17.6 µM | [10] 9.35 µM | [11] 5.65 µM and 4.78 µM | [15] 9.35 µM | [16] 11.4 µM | [17] 14.3 µM | [18] 13.8 µM
inactive: [1] | [2] | [3] | [4] | [6] | [7] | [8] | [9] | [10] | [11] | [12] | [13] | [20] | [14] | [15] | [16] | [17] | [18] | [19]

CN(C)C(=O)NC1(c2ccccc2)CCN(CCC[C@]2(c3ccc(Cl)c(Cl)c3)CCCN(C(=O)c3ccccc3)C2)CC1
active: [1] 4.17 µM | [3] 2.75 µM | [11] 4.21 µM | [18] 4.19 µM
inactive: all other assays above

COc1ccc(C(=O)Nc2nc3ccccc3c(NCc3ccccc3)c2C#N)cc1
active: [5] 1.46 µM | [15] 26.5 µM
not listed: [20]
inactive: all other assays above

— PubChem BioAssay (EPA / NIEHS)
